Laboratory results from PubChem BioAssay (Tox21).
Inconclusive results are not listed. Activity calls are given as the source filed them. Unless noted, calls come from the whole dose curve; as a rule, active = well fitted curve in the direction sought with a large enough effect in the repeat runs; inconclusive = weak or mixed curves; inactive = no such curve, though single readings can be large; an effect the other way counts as inactive or inconclusive.

Legend:
[1] = qHTS RealTime-Glo MT Cell Viability Assay in HEK293 cells - 8 hour (AID 1224887); note: top concentration of the series differs between compounds; nearly all actives have a fitted effect of over 50% in size
Method in brief: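 HEK293 + NanoLuc + prosubstrate, 600 cells/well; 5 h, 37 C/5% CO2; compound 23 nL in DMSO by pintool; 37 C; luminescence read at 0, 8, 16, 24, 32 and 40 h time points.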

[2] = qHTS RealTime-Glo MT Cell Viability Assay in HepG2 cells - 0 hour (AID 1224889); note: nearly all actives have a fitted effect of over 50% in size
Method in brief: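 Luminescence read-out: viable HepG2 cells reduce a prosubstrate to a NanoLuc substrate, giving a signal proportional to live cell number. Reads taken at 0, 8, 16, 24, 32 and 40 h of compound exposure at 37 C.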

[3] = A CellTox Green Cytotoxicity Assay to monitor cytotoxicity in HepG2 cells - 8 hour (AID 1224890); note: nearly all actives have a fitted effect of over 45% in size
Method in brief: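 Measurements at 0, 8, 16, 24, 32 and 40 h of treatment captured CellTox Green fluorescence in HepG2 cells that had been co-plated with reagent and preincubated 5 h at 37 C/5% CO2.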

[4] = qHTS assay to identify small molecule antagonists of the estrogen receptor alpha (ER-alpha) signaling pathway using the BG1 cell line in the presence of 0.1 nM 17-beta-estradiol - cell viability counter screen (AID 1259241); note: nearly all actives have a fitted effect of over 40% in size
Method in brief: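 The cell line endogenously expresses full-length ER-alpha and carries four EREs driving luciferase. Cells are cultured 5 days hormone-free, treated 22 hr with compounds and 0.1 nM estradiol, then viability is read by fluorescence.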

[5] = qHTS assay to identify small molecule antagonists of the androgen receptor (AR) signaling pathway using the MDA cell line in the presence of 0.5 nM R1881 - cell viability counter screen (AID 1259242); note: nearly all actives have a fitted effect of over 45% in size
Method in brief: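 Concentration-response screen of compounds for toxicity in MDA-kb2 reporter cells: 16 hr at 37C with 0.5 nM R1881, endpoint live-cell protease fluorescence measured in the reporter wells.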

[6] = molecular target: Estrogen receptor (Homo sapiens) (UniProt P03372); assay: qHTS assay to identify small molecule antagonists of the estrogen receptor alpha (ER-alpha) signaling pathway using the BG1 cell line in the presence of 0.1 nM 17-beta-estradiol (AID 1259244); note: nearly all actives have a fitted effect of over 50% in size
Sequence of Estrogen receptor (Homo sapiens) (P03372 whole entry, looked up): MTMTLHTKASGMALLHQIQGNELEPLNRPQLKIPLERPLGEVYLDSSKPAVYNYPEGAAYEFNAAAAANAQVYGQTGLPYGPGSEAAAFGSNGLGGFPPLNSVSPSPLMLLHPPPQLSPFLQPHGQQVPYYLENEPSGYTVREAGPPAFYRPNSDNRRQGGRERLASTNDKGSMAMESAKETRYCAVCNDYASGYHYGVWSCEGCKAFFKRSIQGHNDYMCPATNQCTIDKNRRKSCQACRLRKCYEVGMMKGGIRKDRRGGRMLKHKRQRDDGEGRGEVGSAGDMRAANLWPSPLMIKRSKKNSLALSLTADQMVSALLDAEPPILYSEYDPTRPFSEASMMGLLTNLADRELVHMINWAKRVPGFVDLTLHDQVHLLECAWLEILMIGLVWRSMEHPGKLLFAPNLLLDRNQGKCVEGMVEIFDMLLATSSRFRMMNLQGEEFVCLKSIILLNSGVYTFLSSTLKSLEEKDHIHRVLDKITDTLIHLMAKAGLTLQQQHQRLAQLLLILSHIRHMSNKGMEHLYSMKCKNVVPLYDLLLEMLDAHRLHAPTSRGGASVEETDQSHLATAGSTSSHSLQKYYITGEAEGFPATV
Method in brief: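 Compounds were tested against 0.1 nM (final) 17beta-estradiol in VM7Luc4E2 cells, which express full-length ER-alpha and an ERE-luciferase reporter; luminescence was recorded following 22 h exposure.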

[7] = qHTS assay to identify small molecule HDAC inhibitors (AID 1259364); note: potency is the fitted concentration of half-maximal effect;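 note: wild-type HCT-116 cells with endogenous class I/II HDAC activity; nearly all actives have a fitted effect of over 45% in size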
Method in brief: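 Screening used wild-type human colon HCT-116 cells incubated overnight, dosed with compounds for 2 hours, and assayed with a homogeneous luminogenic HDAC I/II reagent for 30 minutes at room temperature.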

[8] = A CellTox Green Cytotoxicity Assay to monitor cytotoxicity in HEK293 cells - 16 hour (AID 1224888); note: nearly all actives have a fitted effect of over 35% in size
Method in brief: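 Tox21 screen in HEK293: membrane-impermeant cyanine dye fluoresces on binding dead-cell DNA; compound pinned 5 h post-seeding, plates held at 37 C, signal read repeatedly through 40 h.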

[9] = qHTS assay to identify small molecule phospholipidosis (PLD) inducers (AID 1259344; active = well fitted curve in the direction sought with a large enough effect; an effect the other way counts as inactive or inconclusive)
Method in brief: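 Phospholipid accumulation was scored by imaging: fixed, Hoechst-counterstained HepG2 cells stained with LipidTOX Red after 24 h compound exposure at 37 C. Read-outs were pit count and pit intensity per well or per cell, with amiodarone and DMSO controls.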

[10] = molecular target: Androgen receptor (Homo sapiens) (UniProt P10275); assay: qHTS assay to identify small molecule antagonists of the androgen receptor (AR) signaling pathway using the MDA cell line in the presence of 0.5 nM R1881 (AID 1259243); note: nearly all actives have a fitted effect of over 50% in size; note: potency is the fitted concentration of half-maximal effect
Sequence of Androgen receptor (Homo sapiens) (P10275 whole entry, looked up): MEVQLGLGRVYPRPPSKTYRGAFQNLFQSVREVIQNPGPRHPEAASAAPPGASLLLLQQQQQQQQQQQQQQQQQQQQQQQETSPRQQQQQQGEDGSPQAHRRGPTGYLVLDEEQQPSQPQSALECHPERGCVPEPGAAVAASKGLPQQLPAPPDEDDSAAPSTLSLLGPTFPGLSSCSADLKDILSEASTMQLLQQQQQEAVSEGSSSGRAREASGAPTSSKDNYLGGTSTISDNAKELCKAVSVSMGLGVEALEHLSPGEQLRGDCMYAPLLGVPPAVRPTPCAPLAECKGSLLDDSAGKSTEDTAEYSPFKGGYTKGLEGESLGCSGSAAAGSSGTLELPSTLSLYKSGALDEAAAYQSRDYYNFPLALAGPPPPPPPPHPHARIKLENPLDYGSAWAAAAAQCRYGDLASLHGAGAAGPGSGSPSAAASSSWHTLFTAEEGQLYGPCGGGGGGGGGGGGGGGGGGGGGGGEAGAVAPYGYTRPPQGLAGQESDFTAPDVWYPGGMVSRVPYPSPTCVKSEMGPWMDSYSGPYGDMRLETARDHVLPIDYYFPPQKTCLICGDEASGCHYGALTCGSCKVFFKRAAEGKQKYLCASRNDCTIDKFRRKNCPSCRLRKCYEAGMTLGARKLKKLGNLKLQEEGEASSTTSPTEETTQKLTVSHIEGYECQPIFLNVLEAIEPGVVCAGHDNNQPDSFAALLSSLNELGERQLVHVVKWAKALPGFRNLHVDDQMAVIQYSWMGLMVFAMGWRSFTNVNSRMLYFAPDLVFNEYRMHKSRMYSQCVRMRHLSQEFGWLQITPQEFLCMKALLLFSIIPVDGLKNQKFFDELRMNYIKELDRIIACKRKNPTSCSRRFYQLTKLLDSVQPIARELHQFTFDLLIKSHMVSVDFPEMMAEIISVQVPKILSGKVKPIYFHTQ
Method in brief: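 With R1881 held at 0.5 nM (final), compound effects on MMTV-luciferase expression in MDA-kb2 cells were scored by luminescence after a 16 hr, 37C incubation.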

Measured: Potency

CC(=O)OC/C=C(/C)CCC=C(C)C
inactive: [1] | [2] | [3] | [4] | [5] | [6]

CCCCN1C(=O)c2ccccc2C1=O
inactive: [1] | [2] | [3] | [4] | [5] | [6] | [7]

O=CN1CCCCC1
inactive: [1] | [2] | [3] | [4] | [5] | [6]

C=CC(=O)OCCOCCOCC
inactive: [1] | [2] | [3] | [4] | [5] | [7]

CCOC(=O)COc1ccc2c(C)c(CCN(CC)CC)c(=O)oc2c1Cl
inactive: [8] | [2] | [3] | [4] | [5] | [6] | [9] | [7]

C[C@H]1COc2c(C3(N)CC3)c(F)cc3c(=O)c(C(=O)O)cn1c23
inactive: [1] | [2] | [3] | [4] | [5] | [9] | [7]

CC(C)(C)OC(=O)c1ccccc1C(=O)O
inactive: [1] | [2] | [3] | [4] | [5] | [6] | [7]

O=C1Nc2ccccc2C1=O
inactive: [8] | [2] | [3] | [4] | [5] | [7]

CC(=O)Oc1ccc(C(C)=O)cc1
inactive: [1] | [2] | [3] | [4] | [5] | [6] | [7]

O=C(O)/C=C(\CC(=O)O)C(=O)O
inactive: [1] | [2] | [3] | [4] | [5] | [9] | [7]

NCC1CCC(C(=O)Oc2ccc(CCC(=O)O)cc2)CC1 (stereo unspecified)
active: [7] 8.41 µM
inactive: [1] | [2] | [3] | [4] | [5] | [9]

O=C(OOC(=O)c1ccccc1)c1ccccc1
inactive: [8] | [2] | [3] | [4] | [5] | [6] | [9] | [7]

COc1ccc(Cl)cc1C
inactive: [1] | [2] | [3] | [4] | [5] | [7]

Clc1ccc2c(c1)Nc1ccccc1S2
inactive: [8] | [2] | [3] | [4] | [5] | [7]
active: [10] 10.6 µM

Clc1cc(Cl)c(Cl)c(Cl)c1Cl
inactive: [1] | [2] | [3] | [4] | [5] | [6] | [7]

CCCCS
inactive: [1] | [2] | [3] | [4] | [5] | [7]

NS(=O)(=O)c1cc2c(cc1C(F)(F)F)NCNS2(=O)=O
inactive: [1] | [2] | [3] | [4] | [5] | [6] | [9] | [7]

CC(=O)c1ccc2ccc3ccccc3c2c1
inactive: [8] | [2] | [3] | [4] | [5] | [6] | [7]

CC(C)(C)C(=O)NCCCC(=O)O
inactive: [1] | [2] | [3] | [4] | [5] | [6] | [9] | [7]

COCc1nnc(-c2ccc[n+]([O-])c2)n1-c1c(Cl)c(Cl)cc2[nH]c(=O)c(=O)[nH]c12
inactive: [1] | [2] | [3] | [4] | [5] | [10] | [7]

CCOC(=O)c1ccc(N(C)C)cc1
active: [7] 9.69 µM
inactive: [1] | [2] | [3] | [4] | [5]

Cc1ccccc1C#N
inactive: [1] | [2] | [3] | [4] | [5] | [6] | [7]

CCCC[O][Al]([O]CCCC)[O]CCCC
inactive: [1] | [2] | [3] | [4] | [5] | [7]

CC(C)OC(=O)C(C(=O)OC(C)C)=C1SC=CS1
inactive: [2] | [3] | [4] | [5] | [10] | [9] | [7]

CC1(C)CC(N)CC(C)(C)N1
inactive: [1] | [2] | [3] | [4] | [5] | [7]

CCC(C)c1nccnc1OC (stereo unspecified)
inactive: [1] | [2] | [3] | [4] | [5] | [6] | [7]

C=CCCCCCCCCOC(C)=O
inactive: [1] | [2] | [3] | [4] | [5] | [6] | [7]

Cc1ccc(NC(N)=O)cc1
inactive: [1] | [2] | [3] | [4] | [5] | [6] | [7]
